About 55 (4%) of roughly 1,400 compounds were called active. These entries were drawn from the full list. Measured potencies and affinities stand elsewhere. A number with no mark means an inactive call. The rule behind the calls is not given here.
Test: viability loss in A549 cells – cell-based, plate reader, cherry-pick samples, cytotoxicity control, dose response (AID 687028);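 note: cells incubated with compound for three days before reading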
Settings: series mostly up to 19.5 µM; activity change, negative = toxicity: at the top concentration

In order of rising “activity change, negative = toxicity” value:
1. COc1ccc(C(CNC(=O)c2cccc3cccnc23)N(C)C)cc1 (stereo not given)  -38.7%
2. COc1ccccc1S(=O)(=O)N(C)C[C@H]1Oc2cc(C#CCC(C)C)ccc2S(=O)(=O)N([C@@H](C)CO)C[C@@H]1C  -33%
3. C[C@@H]1CCCCO[C@H](CN(C)Cc2ccc(C(F)(F)F)cc2)[C@H](C)CN([C@@H](C)CO)C(=O)c2cc(NC(=O)c3ccccc3)ccc2O1  -31.1%
4. C[C@H](CO)N1C[C@H](C)[C@H](CN(C)C(=O)Nc2ccc(F)cc2)OCCCC[C@H](C)Oc2ccc(NC(=O)c3ccccc3)cc2C1=O  -6.69%
5. COc1ccc(-c2cnc3c(NC(C)=O)cc(-c4ccccc4OC)cn23)cc1OC  -5.73%
6. C[C@@H]1CCCCO[C@@H](CN(C)C(=O)Nc2ccc(C(F)(F)F)cc2)[C@H](C)CN([C@H](C)CO)C(=O)c2cc(NC(=O)Cc3ccccc3)ccc2O1  -4.73%
7. CC(=O)Nc1cccc(OCCCNC(=O)c2ccc(C(C)(C)C)cc2)c1  -4.38%
8. CCCCNC(=O)C[C@@H]1C[C@@]2(C(=O)OC)CCCCC=C2N(CCC2=CCCCC2)C1=O  -3.84%
9. O=C(Nc1cccc(Cl)c1)c1ccccc1  -3.71%
10. COc1ccc(-c2nc(NCCCN(C)C)c3ccccc3n2)cc1  -3.68%
11. COc1ccccc1CN1[C@H](CO)[C@@H](c2ccccc2)C12CN(C(=O)c1ccccn1)C2  -3.67%
12. O=C(NCCNC(=O)c1cc(F)cc(F)c1)c1cc(F)cc(F)c1  -3.56%
13. O=C(OCc1ccccc1)N1CCC2CC1c1ccc(-c3ccc4c(c3)OCO4)cc12 (stereo not given)  -3.39%
14. C[C@H]1CN([C@@H](C)CO)C(=O)c2cccc(NS(=O)(=O)c3ccccc3)c2O[C@@H]1CN(C)Cc1ccc(Cl)c(Cl)c1  -3.38%
15. Clc1cc(Br)ccc1OCCCn1ccnc1  -3.3%
16. CC1(NC(=O)c2cc(Cl)nc3ccccc23)CCS(=O)(=O)C1 (stereo not given)  -2.91%
17. COc1ccc(C2=Nn3c(nnc3-c3ccccc3Cl)SC2)cc1OCC1CC1  -2.82%
18. C[C@H](CO)N1C[C@H](C)[C@H](CN(C)C(=O)c2ccccc2)Oc2cc(C3=CCCCC3)ccc2S1(=O)=O  -2.34%
19. Cc1ccc(S(=O)(=O)Cc2ccccc2Cl)cc1  -2.25%
20. Cc1ccc2oc3c(c(=O)c2c1)C(c1cccc(Cl)c1)N(CCCN1CCOCC1)C3=O (stereo not given)  -1.92%
21. CCOc1cc(CNCCN2CCOCC2)ccc1OCc1ccccc1Cl  -1.76%
22. O=c1c2cc(Br)ccc2[nH]c(=S)n1Cc1ccccn1  -1.61%
23. COc1ccc(CC(=O)Nc2ccc(C)c(S(=O)(=O)N3CCCCCC3)c2)cc1  -1.27%
24. COC(=O)c1ccc2nc(C3CCCCC3)c(Cc3ccccc3OC)n2c1  -1.25%
25. Cc1cc(O)c(C(C)C)cc1NC(=O)c1ccccc1Cl  -1.25%
26. COc1ccc(C(=O)NCCNc2nc3c(C)cccc3cc2C#N)cc1OC  -1.18%
27. COc1ccc2c3c([nH]c2c1)[C@@H](CO)N(C(=O)C1CCOCC1)CC31CN(C)C1  -1.01%
28. CC(=O)Nc1cccc2ncccc12  -0.652%
29. Cc1ccc(CNCc2cc(Cl)ccc2O)cc1  -0.534%
30. CN(C)CC(=O)Nc1ccc2c(c1)[C@@H]1C[C@@H](CC(=O)NC3CCCCC3)O[C@H](CO)[C@@H]1O2  -0.282%
31. Cc1ccc(C)c(C(Nc2ccccc2)c2ccc3ccc(C)nc3c2O)c1 (stereo not given)  -0.272%
32. CCOC(=O)Cc1sc(N)nc1C  0.064%
33. Cc1ccc(NC(=O)C2CCN(S(C)(=O)=O)CC2)cc1Cl  0.073%
34. CC(OC(=O)c1ccc2c(=O)n3c(nc2c1)CCC3)C(=O)NC1CCCCC1C (stereo not given)  0.101%
35. Oc1ccc(Cl)cc1CNCc1ccc(F)cc1  0.475%
36. CCCCNC(=O)c1ccc(NS(=O)(=O)c2ccc3[nH]c(=O)[nH]c3c2)cc1  0.722%
37. Cn1c(N)c(C(=O)N2CCN(c3ccccc3)CC2)c(=O)n(C)c1=O  0.876%
38. COc1ccc(NC(=O)N2C[C@@H](O)COC[C@@H]3O[C@H](CC(=O)NC4Cc5ccccc5C4)CC[C@H]32)cc1  0.889%
39. COc1ccc(Cl)cc1N1C(=O)CC(N2CCN(S(=O)(=O)c3ccccc3F)CC2)C1=O (stereo not given)  1.09%
40. CN(C)c1ccc(-c2cc3ccccc3c(=O)o2)cc1  1.1%
41. N#C[C@@H]1[C@H](c2ccc(C#Cc3ccccc3F)cc2)[C@@H](CO)N1C(=O)C1CC1  1.1%
42. O=C(CN1CCN(S(=O)(=O)c2ccccc2F)CC1)NC1CCCC1  1.27%
43. COc1cccc(C2(c3cccc(OC)c3)CC2C(=O)Nc2ccc(F)cc2)c1 (stereo not given)  1.49%
44. Cc1c(C(=O)OC(C)C)sc(N)c1C(=O)OC(C)C  1.5%
45. CC(Oc1ccccc1Cl)C(=O)N1CCOCC1 (stereo not given)  1.54%
46. Cc1ccc(NC(=O)C(=O)NCC2CCCN2S(=O)(=O)c2cccs2)cc1 (stereo not given)  1.62%
47. O=C(c1ccc(F)cc1)N1CCC(C(=O)N2CCCc3ccccc32)CC1  1.63%
48. C/C=C/c1ccc([C@H]2[C@@H](CO)N3CCCCN(S(=O)(=O)c4ccccc4)C[C@@H]23)cc1  1.81%
49. C[C@H](CO)N1C[C@H](C)[C@H](CN(C)C)Oc2ncc(C#CC3CC3)cc2C1=O  1.84%
50. Cc1cc(F)ccc1S(=O)(=O)Nc1ncnc2scc(-c3ccc(F)cc3)c12  1.95%
51. O=C(NCCCCNC(=O)c1cccnc1Cl)c1cccnc1Cl  1.96%
52. CN1C(C)(C)c2ccccc2OS1(=O)=O  2.21%
53. Cc1ccc(OCCCCNC(C)c2ccccc2)c(C)c1 (stereo not given)  2.38%
54. CC(NC(=O)CN1CCN(c2cccc(Cl)c2)CC1)c1ccccc1 (stereo not given)  2.41%
55. COc1cccc(NC(=O)COc2cccc3c2CCNC3=O)c1  2.81%
56. O=C(NCc1ccccc1)[C@H]1CCCN1C(=O)[C@H]1CCCN1C(=O)c1ccc(Cl)cc1  2.99%
57. Clc1cc(Br)ccc1OCCOCCN1CCCC1  3.02%
58. COc1ccc(C(C)(NC(C)=O)c2nc(-c3cccc(F)c3)cs2)cc1 (stereo not given)  3.2%
59. COC(=O)[C@]12CCCCC=C1N(Cc1cccc3ccccc13)C(=O)[C@H](CC(=O)NCCC(C)C)C2  3.24%
60. COc1ccccc1NCC(=O)N/N=C(\C)c1ccc(Br)s1  3.35%
61. C[C@@H]1CN([C@H](C)CO)C(=O)c2cc(NC(=O)Nc3ccc(C(F)(F)F)cc3)ccc2O[C@@H](C)CCCCO[C@@H]1CN(C)C(=O)Cc1ccccc1  3.37%
62. COc1cc(NC(C)=O)c2ncccc2c1Br  3.43%
63. CC1=NCCN1CCNC(=O)Nc1ccc(C(C)(C)C)cc1  3.62%
64. Cc1nc2ccccc2n1C(c1cccnc1)c1nc2ccccc2[nH]1 (stereo not given)  3.62%
65. COc1cccc(C(=O)N2CCOCC2)c1  3.69%
66. CCC(=O)Nc1nnc(/C=C/c2ccc(OC)cc2)s1  3.82%
67. CC1(C(=O)NCc2ccccc2)CN(S(C)(=O)=O)CC(=O)N1CCc1ccccc1F (stereo not given)  3.86%
68. O=C(NCCN1CCC(n2c(=O)[nH]c3ccccc32)CC1)c1ccccc1  3.87%
69. CCCc1nc2ccccc2n1C(C)C(=O)NC(C)(C)C (stereo not given)  3.89%
70. O=C(C[C@@H]1CC[C@H]2[C@@H](COC[C@H](O)CN2C(=O)c2ccccc2F)O1)NCc1ccccc1  4.14%
71. O=C1c2ccccc2C(=O)N1CC(=O)N1c2ccccc2Sc2ccc(C(F)(F)F)cc21  4.42%
72. CCOC(=O)[C@]12CCC=C1N(Cc1cccc3ccccc13)C(=O)[C@H](CC(=O)N1CCCC1)C2  4.62%
73. Cc1ccc(C)c(NS(=O)(=O)c2cc(C(=O)NCc3ccncc3)ccc2C)c1  4.78%
74. O=C(NCc1ccccc1)C(c1ccncc1)n1c(=O)c(-c2ccccc2)nc2ccccc21 (stereo not given)  4.91%
75. CCc1c(C(=O)Nc2cc(C(=O)OC)ccc2C)csc1C  4.93%
76. CC1CCN(CCOc2ccc(OCc3ccccc3)cc2)CC1  5.09%
77. O=C(NC1CC1)c1cccc(NC(=O)c2cc(S(=O)(=O)N3CCOCC3)ccc2Cl)c1  5.28%
78. COc1ccc(S(=O)(=O)N2CCC(C(=O)NCCC(=O)NCc3ccccn3)CC2)cc1  5.8%
79. CCOC(=O)[C@]12CCCC=C1N(Cc1ccccc1)C(=O)[C@H](CC(=O)NCc1cccs1)C2  5.87%
80. CCCCCNC(=O)c1[nH]c(C(F)(F)F)nc1-c1ccccc1  6.01%
81. CN(C)C(=O)c1cccc(-c2ccc3c(c2)[C@@H]2[C@@H](CCN2C(=O)Cc2ccncc2)[C@@H](CO)N3)c1  6.17%
82. CCc1cccc(OCCN2CCCC2)c1  6.55%
83. COc1ccc(C2=Nc3ccccc3N(C(=O)c3ccncc3)C2C(=O)NC(C)C)cc1 (stereo not given)  6.76%
84. O=C(c1ccc2c(c1)OCO2)N1CCC(Cc2ccccc2)CC1  7.07%
85. ClCCCc1cn(C[C@H]2CC[C@@H]([C@@H]3CC[C@H](Cn4cc(CCCCl)nn4)O3)O2)nn1  7.49%
86. COc1ccc(C)cc1NC(=O)C1CCN(S(=O)(=O)c2cccc3cccnc23)CC1  7.52%
87. CC(C)(C)c1ccc(C(=O)OCC(=O)Nc2sc3c(c2C#N)CCC3)cc1  8.14%
88. O=C(NCc1ccccn1)C(=O)NCC1OCCN1S(=O)(=O)c1ccc(Br)cc1 (stereo not given)  8.48%
89. COC(=O)[C@@H]1[C@H](CCc2ccccc2)NC(=O)N(Cc2ccccc2)[C@@H]1C  9.65%
90. CC(C)(C)c1ccc(C(=O)Nc2ccc3c(c2)C(=O)NC3=O)cc1  12.8%
91. CN1c2ccc(Br)cc2[C@@H]2[C@@H](CCN2C(=O)C2CCCC2)[C@H]1CO  13.6%

In order of rising “activity change, negative = toxicity” value:
1. C[C@@H]1CN([C@@H](C)CO)C(=O)c2cc(NC(=O)Nc3ccc(C(F)(F)F)cc3)ccc2O[C@@H]1CN(C)C(=O)NC1CCCCC1  -5.36% [at 21 µM]
2. Cc1ccc(S(=O)(=O)N(C)C[C@H]2Oc3ccc(NS(=O)(=O)c4ccc(F)cc4)cc3C(=O)N([C@H](C)CO)C[C@@H]2C)cc1  -2.45% [at 21 µM]
3. CN1c2ccc(Br)cc2[C@H]2[C@H](CCN2C(=O)C2CCC2)[C@H]1CO  -2.31% [at 21 µM]
4. C[C@@H]1CCCCO[C@H](CN(C)C(=O)NC2CCCCC2)[C@@H](C)CN([C@H](C)CO)C(=O)c2cc(NC(=O)CCCCCC(=O)Nc3ccccc3N)ccc2O1  -0.471% [at 21 µM]
